Assay results published in PubChem BioAssay AID1159580 (chemical genetic matrix, 2015).
Screen size: about 5,500 compounds; about 2,000 (36%) were called active. About 18% were inconclusive and are not listed. Cut-off read from the data, not from the text of the source: active = normalized growth mostly below about 0.91 (no sharp cut-off); inconclusive = no clear call, values can overlap the other calls; inactive = mostly above about 0.92. Some of the results follow.

Test: chemical genetic growth profiling, strain panel (AID 1159580);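 note: tested at 20 µM; growth read once vehicle control cultures reached saturation at 30 °C; 1 = growth at the plate median or of vehicle wells; lower values mean less growth of the strain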
Conditions: S. cerevisiae deletion strains, growth OD

Measured: normalized growth

OCCc1ccccc1
inactive: locus YAL021C, strain ccr4, stronger effect = lower value 0.971 | locus YAL026C, strain drs2, stronger effect = lower value 0.98 | locus YAL030W, strain snc1, stronger effect = lower value 0.968 | locus YBL061C, strain skt5, stronger effect = lower value 0.985 | locus YBR009C, strain hhf1, stronger effect = lower value 0.976 | locus YBR023C, strain chs3, stronger effect = lower value 0.992 | locus YBR171W, strain sec66, stronger effect = lower value 0.968 | locus YBR231C, strain swc5, stronger effect = lower value 0.989 | locus YBR279W, strain paf1, stronger effect = lower value 0.989 | locus YCL011C, strain gbp2, stronger effect = lower value 0.989 | locus YCL016C, strain dcc1, stronger effect = lower value 0.994 | locus YCL061C, strain MRC1, stronger effect = lower value 0.994 | locus YCL069W, strain vba3, stronger effect = lower value 0.99 | locus YCR088W, strain abp1, stronger effect = lower value 0.983 | locus YDL005C, strain med2, stronger effect = lower value 0.989 | locus YDL040C, strain nat1, stronger effect = lower value 0.999 | locus YDR001C, strain nth1, stronger effect = lower value 0.974 | locus YDR069C, strain doa4, stronger effect = lower value 0.981 | locus YDR137W, strain rgp1, stronger effect = lower value 0.948 | locus YDR159W, strain sac3, stronger effect = lower value 0.98 | locus YDR195W, strain ref2 0.947 | locus YDR297W, strain sur2, stronger effect = lower value 0.984 | locus YDR334W, strain swr1, stronger effect = lower value 0.94 | locus YDR335W, strain msn5, stronger effect = lower value 0.982 | locus YDR392W, strain spt3, stronger effect = lower value 0.999 | locus YEL003W, strain gim4, stronger effect = lower value 0.981 | locus YEL037C, strain rad23, stronger effect = lower value 0.986 | locus YEL061C, strain CIN8 (second series), stronger effect = lower value 0.977 | locus YER015W, strain faa2, stronger effect = lower value 0.987 | locus YER016W, strain bim1, stronger effect = lower value 0.99 | locus YER111C, strain swi4, stronger effect = lower value 0.982 | locus YER155C, strain BEM2 (second series), stronger effect = lower value 0.975 | locus YFR010W, strain ubp6, stronger effect = lower value 0.973 | locus YGL167C, strain pmr1, stronger effect = lower value 0.99 | locus YGL173C, strain kem1, stronger effect = lower value 0.957 | locus YGL227W, strain vid30, stronger effect = lower value 0.971 | locus YGL240W, strain doc1, stronger effect = lower value 0.977 | locus YGL253W, strain hxk2, stronger effect = lower value 0.986 | locus YHR013C, strain ard1, stronger effect = lower value 0.99 | locus YHR027C, strain rpn1, stronger effect = lower value 0.961 | locus YHR030C, strain SLT2, stronger effect = lower value 0.97 | locus YHR079C, strain IRE1, stronger effect = lower value 0.951 | locus YHR142W, strain chs7, stronger effect = lower value 0.972 | locus YJL092W, strain hpr5, stronger effect = lower value 0.988 | locus YJL095W, strain BCK1 (second series), stronger effect = lower value 0.986 | locus YJL095W, strain BCK1, stronger effect = lower value 1.02 | locus YJL115W, strain asf1, stronger effect = lower value 0.976 | locus YJL129C, strain trk1, stronger effect = lower value 1.03 | locus YJL154C, strain vps35, stronger effect = lower value 0.969 | locus YJL164C, strain tpk1, stronger effect = lower value 1 | locus YJL166W, strain qcr8, stronger effect = lower value 0.989 | locus YJL187C, strain SWE1, stronger effect = lower value 0.987 | locus YJR066W, strain TOR1, stronger effect = lower value 0.952 | locus YKL160W, strain elf1, stronger effect = lower value 0.996 | locus YKR026C, strain gcn3, stronger effect = lower value 0.983 | locus YKR091W, strain srl3, stronger effect = lower value 0.994 | locus YLL001W, strain dnm1, stronger effect = lower value 0.999 | locus YLL026W, stronger effect = lower value 0.97 | locus YLL041C, strain sdh2, stronger effect = lower value 0.984 | locus YLR027C, strain aat2, stronger effect = lower value 0.965 | locus YLR113W, strain HOG1, stronger effect = lower value 1.01 | locus YLR221C, strain rsa3, stronger effect = lower value 0.982 | locus YLR258W, strain gsy2, stronger effect = lower value 0.992 | locus YLR262C, strain YPT6 (second series), stronger effect = lower value 0.961 | locus YLR320W, strain mms22, stronger effect = lower value 0.987 | locus YLR342W, strain FKS1, stronger effect = lower value 0.988 | locus YLR357W, strain rsc2, stronger effect = lower value 1 | locus YLR370C, strain arc18, stronger effect = lower value 0.988 | locus YLR384C, strain iki3, stronger effect = lower value 0.979 | locus YML120C, strain ndi1, stronger effect = lower value 0.995 | locus YMR058W, strain fet3, stronger effect = lower value 0.98 | locus YMR125W, strain sto1, stronger effect = lower value 0.982 | locus YMR129W, stronger effect = lower value 0.99 | locus YMR205C, strain PFK2, stronger effect = lower value 0.963 | locus YMR231W, strain pep5, stronger effect = lower value 0.99 | locus YNL071W, strain lat1, stronger effect = lower value 0.986 | locus YNL183C, strain NPR1, stronger effect = lower value 0.958 | locus YNL209W, strain ssb2, stronger effect = lower value 0.988 | locus YNL248C, strain rpa49, stronger effect = lower value 0.994 | locus YNL322C, strain KRE1 (second series), stronger effect = lower value 0.988 | locus YNR049C, strain mso1, stronger effect = lower value 0.975 | locus YOR001W, strain rrp6, stronger effect = lower value 0.993 | locus YOR070C, strain gyp1, stronger effect = lower value 0.986 | locus YOR080W, strain dia2, stronger effect = lower value 0.996 | locus YOR083W, strain WHI5, stronger effect = lower value 0.995 | locus YOR106W, strain vam3, stronger effect = lower value 0.976 | locus YOR231W, strain MKK1, stronger effect = lower value 0.973 | locus YOR265W, strain rbl2, stronger effect = lower value 1 | locus YOR270C, strain vph1, stronger effect = lower value 0.949 | locus YOR290C, strain snf2, stronger effect = lower value 0.986 | locus YPL051W, strain arl3, stronger effect = lower value 0.995 | locus YPL078C, strain atp4, stronger effect = lower value 0.976 | locus YPL106C, strain sse1, stronger effect = lower value 0.916 | locus YPL240C, strain hsp82, stronger effect = lower value 0.997 | locus YPL256C, strain CLN2, stronger effect = lower value 0.981
